# According to PubChem BioAssay (Tox21):
# Values without a mark were called inactive. Records with an inconclusive call do not appear. Entries that show only a call come without a potency. Activity calls are given as the source filed them. Unless noted, the call rests on the fitted dose curve.
# How the values were obtained:
# [1] = Nuclear factor erythroid 2-related factor 2/antioxidant responsive element (Nrf2/ARE) small molecule agonists: qHTS cell viability counter screen in human keratinocytes (AID 1919968; active means well fitted curve in the direction sought with a large enough effect in the repeat runs; an effect the other way counts as inactive or inconclusive; further: nearly all actives have a fitted effect of over 55% in size)
# Procedure, shortened: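 Stably transfected HaCaT (KeratinoSens), 1,500/well. Test agents in DMSO were applied for 23 h, 37 C/5% CO2. CellTiter-Fluor was incubated 1 h before the fluorescence read.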
# [2] = Nuclear factor erythroid 2-related factor 2/antioxidant responsive element (Nrf2/ARE) small molecule agonists: luciferase reporter gene qHTS assay in human keratinocytes (AID 1919969); further: nearly all actives have a fitted effect of over 35% in size; further: potency means the concentration at half of the fitted maximal effect
# [3] = target: Gonadotropin-releasing hormone receptor (Homo sapiens) (UniProt P30968); assay: Human gonadotropin-releasing hormone receptor (GnRHR) small molecule agonists, calcium flux assay in GnRHR-HEK293 cells (AID 1920063); further: nearly all actives have a fitted effect of over 35% in size
# Procedure, shortened: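 Stable human GnRHR HEK293 line. 18 h plating, then calcium dye for 1 h at 37 C. Agonist-mode compound addition from DMSO stocks; fluorescence monitored 3 min.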
# [4] = target: KiSS-1 receptor (Homo sapiens) (UniProt Q969F8); assay: Human kisspeptin (KISS1R) small molecule agonists, calcium flux assay in KISS1R-HEK293 cells (AID 1920064; active means well fitted curve in the direction sought with a large enough effect in the repeat runs; an effect the other way counts as inactive or inconclusive)
# Procedure, shortened: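 After overnight (18 h) culture at 37 C/5% CO2, human KISS1R-HEK293 cells received calcium dye for 1 h, then test compound; emission at 540 nm (excitation 480 nm) was tracked for 3 min.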
# [5] = p53 small molecule agonists, cell-based qHTS assay with human liver microsomes: qHTS cell viability counter screen (AID 1963579); further: nearly all actives have a fitted effect of over 45% in size
# Procedure, shortened: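 Metabolic activation used human liver microsomes and NADPH, both 0.5 mg/mL final, over 16 hours at 37 C on p53RE-bla cells (4,000/well). Cytotoxicity measured by CellTiter-Glo luminescence, 30 min at room temperature.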
# [6] = p53 small molecule agonists, cell-based qHTS assay with rat liver microsomes: qHTS cell viability counter screen (AID 1963580); further: nearly all actives have a fitted effect of over 45% in size
# Procedure, shortened: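 After the beta-lactamase ratio was read, CellTiter-Glo was added to the same wells and luminescence measured at 30 min; cells had been treated 16 h at 37 C with compounds, rat liver microsomes and NADPH (0.5 mg/mL final each).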
# [7] = p53 small molecule agonists, cell-based qHTS assay: qHTS cell viability counter screen (AID 1963581); further: nearly all actives have a fitted effect of over 45% in size
# Procedure, shortened: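 qHTS counter screen: 16 h compound exposure at 37 C of p53RE-bla HCT-116 cells (4,000 per well, seeded 5 h prior), cell viability by ATP luminescence.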
# [8] = target: 5-hydroxytryptamine receptor 2A (Homo sapiens) (UniProt P28223); assay: 5-hydroxytryptamine receptor 2A (HTR2A) small molecule antagonists, cell-based qHTS assay (AID 1963586); further: nearly all actives have a fitted effect of over 45% in size
# Procedure, shortened: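 CHO cells stably expressing human HTR2A were plated for 18 h at 37 C, then loaded with calcium dye for 1 h. Compounds were preincubated 5 min at room temperature before DOI (4 nM solution) was added. Kinetic fluorescence was read for 3 min.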
# [9] = target: Muscarinic acetylcholine receptor M1 (Homo sapiens) (UniProt P11229); assay: Cholinergic receptor muscarinic 1 (CHRM1) small molecule antagonists, cell-based qHTS assay (AID 1963588); further: nearly all actives have a fitted effect of over 40% in size
# Procedure, shortened: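 Compounds were tested at 15 concentrations in three independent runs. Dye-loaded CHRM1-CHO cells were exposed 5 min at room temperature before stimulation by acetylcholine added at 50nM. Intracellular calcium was read kinetically on FDSS for 3 min.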
# [10] = target: Muscarinic acetylcholine receptor M1 (Homo sapiens) (UniProt P11229); assay: Cholinergic receptor muscarinic 1 (CHRM1) small molecule agonists, cell-based qHTS assay (AID 1963589); further: nearly all actives have a fitted effect of over 35% in size
# Procedure, shortened: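 Kinetic fluorescence (1 s intervals) of calcium-sensitive dye in human M1 CHO cells after compound addition; cells pre-incubated 18 h at 37 C/5% CO2 and dye-loaded 1 h.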
# [11] = cAMP Responsive Elements (CRE) small molecule agonists, cell-based qHTS assay (AID 1963590)
# Procedure, shortened: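 Test agents in DMSO were incubated 3 h at 37 C/5% CO2 with CRE-bla HEK 293T cells seeded 18 h earlier; LiveBLAzer B/G FRET substrate was added and read after 2 h at room temperature.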
# [12] = cAMP Responsive Elements (CRE) small molecule antagonists, cell-based qHTS assay (AID 1963591; active means well fitted inhibition curve with a large enough effect in the signal ratio in the repeat runs, not every such curve was filed as active; the % refers to the signal ratio)
# Procedure, shortened: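 Reporter line CRE-bla HEK 293T in dialyzed-FBS DMEM; cells preincubated 18 h, treated 3 h with compound plus NKH477 (0.25 uM final); LiveBLAzer FRET, 2 h RT.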
# [13] = target: Beta-2 adrenergic receptor (Homo sapiens) (UniProt P07550); assay: Adrenergic beta2 receptor (ADRB2) small molecule antagonists, cell-based qHTS assay (AID 1963592); further: series mostly up to about 92 µM; nearly all actives have a fitted effect of over 50% in size
# Procedure, shortened: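 Assay format: CHO-ADRB2 cells, 18-20hr seeding at 37C/5% CO2, then compound plus 1nM isoproterenol agonist mix for 0.5hr RT. Homogeneous time-resolved fluorescence cAMP detection after 1hr, expressed as 665/615 nm ratio.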
# [14] = target: Beta-2 adrenergic receptor (Homo sapiens) (UniProt P07550); assay: Adrenergic beta2 receptor (ADRB2) small molecule agonists, cell-based qHTS assay (AID 1963593);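 further: CHO cells stably overexpressing human ADRB2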
# Procedure, shortened: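 CHO cells stably over-expressing ADRB2 were plated overnight at 37C, then dosed with compounds plus a stimulation mix containing 100uM IBMX and 25uM Ro-20-1724 for 0.5hr at room temperature. cAMP was measured by HTRF competition, 1hr.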
# [15] = target: D(2) dopamine receptor (Homo sapiens) (UniProt P14416); assay: Dopamine D2 receptor (DRD2) small molecule agonists, cell-based qHTS assay (AID 1963594); further: nearly all actives have a fitted effect of over 35% in size
# Procedure, shortened: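 HEK293 cells stably expressing human DRD2, pre-treated with PDE inhibitor Ro20-1724 (0.1 mM final) and compound 10 min at room temperature, then stimulated with NKH477 (200nM […]) for 30 min. cAMP read by HTRF (665/620 nm).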
# [16] = target: D(2) dopamine receptor (Homo sapiens) (UniProt P14416); assay: Dopamine D2 receptor (DRD2) small molecule antagonists, cell-based qHTS assay (AID 1963595; active means well fitted inhibition curve with a large enough effect in the signal ratio in the repeat runs, with a control signal flat; the % refers to the signal ratio)
# Procedure, shortened: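 In this cell-based antagonist screen, compounds act for 10 min at room temperature before a 30 min challenge with 12 nM quinpirole and 200 nM NKH477. cAMP is quantified by HTRF competition in DRD2-HEK293 cells containing 0.1 mM Ro20-1724.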
# [17] = target: 5-hydroxytryptamine receptor 2A (Homo sapiens) (UniProt P28223); assay: 5-hydroxytryptamine receptor 2A (HTR2A) small molecule agonists, cell-based qHTS assay (AID 1963587); further: nearly all actives have a fitted effect of over 30% in size; further: potency means the concentration at half of the fitted maximal effect
# Procedure, shortened: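 CHO cells stably expressing human HTR2A, plated 18 h, loaded with calcium dye 1 h at 37 C. Agonist mode: compounds added and intracellular calcium fluorescence recorded kinetically for 2 min at 1 sec intervals.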
# [18] = p53 small molecule agonists, cell-based qHTS assay with rat liver microsomes (AID 1963578)
# Procedure, shortened: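 Metabolic activation by rat liver microsomes and NADPH, each 0.5 mg/mL final, added right after compounds to p53RE-bla reporter cells (4,000/well, plated 5 h earlier). 16 h at 37 C, then LiveBLAzer substrate for 2 h at room temperature in the dark; fluorescence read-out.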
# [19] = p53 small molecule agonists, cell-based qHTS assay (AID 1963582; active means well fitted activation curve with a large enough effect in the signal ratio in the repeat runs, not every such curve was filed as active; the % refers to the signal ratio)
# Procedure, shortened: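 Measured: fluorescence from cleaved LiveBLAzer substrate. System: p53RE-bla cells, 16 h compound treatment at 37 C, 2 h substrate step at room temperature.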
# [20] = G protein-coupled receptor (GPCR) small molecule agonists, calcium flux assay: HEK293 wild type cell line counter screen (AID 1920065)
# Procedure, shortened: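 Following 18 h incubation at 37 C/5% CO2, plates got calcium dye for 1 h; compounds, ATP or DMSO were then pinned in and fluorescence followed kinetically (480/540 nm).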
# Sequence of Muscarinic acetylcholine receptor M1 (Homo sapiens) (P11229 whole entry, looked up): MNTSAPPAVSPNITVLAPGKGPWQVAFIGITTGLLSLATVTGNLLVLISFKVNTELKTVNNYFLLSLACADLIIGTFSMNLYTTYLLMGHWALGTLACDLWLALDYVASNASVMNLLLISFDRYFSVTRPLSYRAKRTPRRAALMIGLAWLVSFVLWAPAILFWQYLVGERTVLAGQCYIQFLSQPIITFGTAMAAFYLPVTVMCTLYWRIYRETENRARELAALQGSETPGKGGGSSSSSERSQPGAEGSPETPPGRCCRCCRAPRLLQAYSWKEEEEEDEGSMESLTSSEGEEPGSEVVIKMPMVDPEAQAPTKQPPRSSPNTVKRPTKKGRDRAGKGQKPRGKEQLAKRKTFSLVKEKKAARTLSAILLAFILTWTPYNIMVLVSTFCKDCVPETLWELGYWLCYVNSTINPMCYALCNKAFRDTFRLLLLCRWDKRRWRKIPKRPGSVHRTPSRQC
# Sequence of Beta-2 adrenergic receptor (Homo sapiens) (P07550 whole entry, looked up): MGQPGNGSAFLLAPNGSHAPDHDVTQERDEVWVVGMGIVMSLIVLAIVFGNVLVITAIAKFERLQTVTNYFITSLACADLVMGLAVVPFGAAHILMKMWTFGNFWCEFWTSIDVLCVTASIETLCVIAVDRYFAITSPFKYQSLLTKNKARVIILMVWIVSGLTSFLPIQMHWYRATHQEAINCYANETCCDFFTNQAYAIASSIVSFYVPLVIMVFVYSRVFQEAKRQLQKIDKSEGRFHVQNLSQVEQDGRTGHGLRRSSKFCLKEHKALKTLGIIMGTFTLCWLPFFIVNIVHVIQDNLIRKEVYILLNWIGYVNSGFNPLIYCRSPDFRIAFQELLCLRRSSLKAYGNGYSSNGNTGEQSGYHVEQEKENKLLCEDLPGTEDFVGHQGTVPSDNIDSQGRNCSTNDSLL
# Sequence of D(2) dopamine receptor (Homo sapiens) (P14416 whole entry, looked up): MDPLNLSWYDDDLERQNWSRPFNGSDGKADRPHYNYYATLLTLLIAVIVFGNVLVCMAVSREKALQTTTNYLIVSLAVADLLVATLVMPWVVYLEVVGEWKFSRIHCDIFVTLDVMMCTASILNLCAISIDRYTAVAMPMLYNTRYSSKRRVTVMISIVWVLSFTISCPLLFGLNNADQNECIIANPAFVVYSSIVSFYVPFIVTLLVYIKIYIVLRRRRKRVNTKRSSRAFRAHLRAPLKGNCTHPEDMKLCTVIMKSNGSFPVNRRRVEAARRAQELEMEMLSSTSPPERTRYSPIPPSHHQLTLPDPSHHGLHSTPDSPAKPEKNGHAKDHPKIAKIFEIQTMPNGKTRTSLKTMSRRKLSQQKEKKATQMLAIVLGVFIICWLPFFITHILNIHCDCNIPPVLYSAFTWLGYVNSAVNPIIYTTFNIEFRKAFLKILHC
# Sequence of 5-hydroxytryptamine receptor 2A (Homo sapiens) (P28223 whole entry, looked up): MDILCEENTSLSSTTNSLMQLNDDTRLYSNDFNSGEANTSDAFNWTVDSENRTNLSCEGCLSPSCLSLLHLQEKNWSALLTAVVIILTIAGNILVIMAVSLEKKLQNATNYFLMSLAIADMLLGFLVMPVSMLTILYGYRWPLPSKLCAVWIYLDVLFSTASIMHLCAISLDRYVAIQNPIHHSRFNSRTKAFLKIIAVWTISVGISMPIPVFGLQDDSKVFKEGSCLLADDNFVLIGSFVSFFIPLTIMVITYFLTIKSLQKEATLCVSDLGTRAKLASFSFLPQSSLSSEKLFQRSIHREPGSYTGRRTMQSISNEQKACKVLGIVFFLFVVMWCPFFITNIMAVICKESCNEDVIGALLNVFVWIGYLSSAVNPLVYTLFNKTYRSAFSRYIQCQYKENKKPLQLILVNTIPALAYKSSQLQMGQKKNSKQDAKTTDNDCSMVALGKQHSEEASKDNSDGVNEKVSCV
# Sequence of Gonadotropin-releasing hormone receptor (Homo sapiens) (P30968 whole entry, looked up): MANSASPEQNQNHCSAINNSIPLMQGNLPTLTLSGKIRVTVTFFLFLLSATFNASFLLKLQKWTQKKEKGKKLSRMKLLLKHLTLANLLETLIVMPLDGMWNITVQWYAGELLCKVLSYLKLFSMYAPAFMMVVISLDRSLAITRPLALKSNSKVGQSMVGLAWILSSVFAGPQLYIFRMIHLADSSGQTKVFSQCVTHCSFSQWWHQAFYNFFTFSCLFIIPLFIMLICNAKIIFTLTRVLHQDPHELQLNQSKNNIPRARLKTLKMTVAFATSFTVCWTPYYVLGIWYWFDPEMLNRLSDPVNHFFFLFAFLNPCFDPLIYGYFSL
# Sequence of KiSS-1 receptor (Homo sapiens) (Q969F8 whole entry, looked up): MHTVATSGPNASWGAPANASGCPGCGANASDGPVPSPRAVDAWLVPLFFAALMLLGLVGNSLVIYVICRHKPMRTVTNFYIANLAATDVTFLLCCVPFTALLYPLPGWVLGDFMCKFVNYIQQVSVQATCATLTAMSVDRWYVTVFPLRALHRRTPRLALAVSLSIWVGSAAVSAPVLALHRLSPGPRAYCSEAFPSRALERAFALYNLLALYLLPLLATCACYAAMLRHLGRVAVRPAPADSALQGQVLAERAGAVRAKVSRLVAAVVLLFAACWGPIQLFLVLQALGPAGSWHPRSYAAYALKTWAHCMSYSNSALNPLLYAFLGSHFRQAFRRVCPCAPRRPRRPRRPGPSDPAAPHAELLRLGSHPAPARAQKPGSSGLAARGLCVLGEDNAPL
SMILES,Potency [1],Potency [2],Potency [3],Potency [4],Potency [5],Potency [6],Potency [7],Potency [8],Potency [9],Potency [10],Potency [11],Potency [12],Potency [13],Potency [14],Potency [15],Potency [16],Potency [17],Potency [18],Potency [19],Potency [20]
CCO[Si](CCC1CCC2OC2C1)(OCC)OCC (stereo not drawn),inactive,inactive,inactive,inactive,inactive,inactive,inactive,inactive,inactive,inactive,inactive,inactive,inactive,inactive,inactive,inactive,–,–,–,–
C=CC(=C)CCCC(C)(C)OC(C)=O,inactive,inactive,inactive,inactive,inactive,inactive,inactive,inactive,–,inactive,inactive,–,inactive,inactive,inactive,inactive,inactive,–,–,–
CCCCCC=CCC=CCCCCCCCC(=O)OCC,inactive,29.8 µM (active),inactive,inactive,inactive,inactive,inactive,inactive,inactive,inactive,–,–,inactive,–,–,inactive,inactive,inactive,inactive,–
CC/C=C\C/C=C\C/C=C\CCCCCCCC(=O)OCC,inactive,70.1 µM (active),inactive,inactive,–,–,–,inactive,inactive,inactive,–,–,inactive,inactive,inactive,inactive,inactive,–,–,inactive
CC/C=C\CC/C=C/CO,inactive,inactive,inactive,inactive,inactive,inactive,–,inactive,inactive,inactive,inactive,inactive,inactive,–,inactive,inactive,inactive,–,–,–
C=Cc1ccc(C(C)(C)C)cc1,inactive,inactive,inactive,inactive,inactive,inactive,inactive,inactive,inactive,inactive,inactive,inactive,inactive,inactive,inactive,inactive,inactive,–,–,–
CCCCCCCCCCCCCCC[C@H](O)[C@@H](N)CO,inactive,inactive,inactive,inactive,inactive,inactive,inactive,inactive,–,inactive,inactive,inactive,inactive,inactive,–,inactive,7.56 µM (active),inactive,inactive,–
